This passage reports Potency results from PubChem BioAssay (NCATS).

The structures appear in SMILES notation. Results filed as inconclusive are left out. Active and inactive are the calls of the source. The call rests on the fitted dose curve; in most records, active means well fitted inhibition curve with a large enough effect; inconclusive means small, poorly fitted or top-dose-only effect; inactive means flat fitted curve, though single readings scatter.

What all share (test): qHTS profiling for inhibitors of Plasmodium falciparum proliferation (AID 504749); further: nearly all actives have a fitted effect of over 60% in size
Common to all, as to settings: P. falciparum in erythrocytes, SYBR Green DNA, 72 h; series mostly up to 28.7 µM

For one assay, the system named is CP211. In short, it runs like this:
(§1)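 SYBR Green fluorescence (ex 485 nm, em 535 nm) reports parasite DNA after 72 h compound exposure of infected red cells at 0.3% parasitemia, 2.5% hematocrit; signal normalized to 0.29 uM artemisinin and vehicle wells.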

For a further assay, the system named is CP215. A digest of the protocol:
as §1

The test system of a further assay is CP217. In short, it runs like this:
as §1

In another assay the test system is CP237. A digest of the protocol: as §1
Another assay has as its system CP238. A digest of the protocol: as §1
The next assay has as its system CP250. In short, it runs like this:
as §1

For the next assay, the system named is CP252. A digest of the protocol: as §1
The next assay has as its system CP256. In short, it runs like this: as §1
Another assay concerns CP247. A digest of the protocol:
as §1
Potency means the concentration at half of the fitted maximal effect.

In the case of `CCC1(c2ccccc2)C(=O)NC(=O)N(C(=O)c2ccccc2)C1=O` (configuration not stated), the Potency entry in the assay on CP211, with CP215, in the assay with CP217, in the assay with CP237, with CP238 and in the assay on CP250 was “inactive” throughout. Besides, the Potency result with CP252 and in the assay on CP256 was “inactive” throughout.
Turning to `CCOC(=O)c1ccccc1C(=O)OCC`, the Potency result in the assay on CP211, with CP215, with CP217, with CP237, in the assay on CP238 and in the assay on CP247 was “inactive” each time. Moreover, the Potency result in the assay on CP250, with CP252 and in the assay with CP256 was “inactive” each time.
For the compound `FC(F)OC(F)(F)C(F)Cl` (configuration not stated), the Potency entry in the assay with CP211, with CP215, with CP217, in the assay on CP237, with CP238 and in the assay with CP247 was “inactive” in each case. Besides, the Potency result with CP250, in the assay on CP252 and in the assay on CP256 was “inactive” throughout.
As to `CNC(C)C(O)c1ccc(O)cc1` (configuration not stated), the Potency result in the assay with CP211, in the assay on CP215, with CP217, with CP237, in the assay on CP238 and in the assay on CP247 was “inactive” in each case. For the same compound, the Potency result with CP250, in the assay on CP252 and with CP256 was “inactive” in each case.
For `CCN(CC)C(=O)/C(Cl)=C(\C)OP(=O)(OC)OC`, the Potency entry in the assay with CP217, with CP237, in the assay on CP238, with CP247, with CP250 and with CP252 was “inactive” each time. The Potency entry in the assay on CP256 was “inactive”.
Regarding `c1cc2c(c(NC3=NCCN3)c1)CCCC2`, the Potency result in the assay with CP217, in the assay with CP237, in the assay on CP238, in the assay on CP247, in the assay with CP250 and with CP252 was “inactive” in each case. In addition, the Potency entry with CP256 was “inactive”.
As for `O=C(NC(=O)c1c(F)cccc1F)Nc1ccc(Cl)c(Oc2ncc(C(F)(F)F)cc2Cl)c1`, the Potency result in the assay on CP211, in the assay on CP217, with CP237, in the assay on CP238, with CP247 and in the assay on CP250 was “inactive” throughout. For the same compound, the Potency entry with CP252 and with CP256 was “inactive” each time.
With `COc1ccc2c(c1OC)C(=O)OC2C1c2cc3c(cc2CCN1C)OCO3` (configuration not stated), the Potency result in the assay with CP217, in the assay on CP237, in the assay on CP247, in the assay on CP250, in the assay with CP252 and with CP256 was “inactive” each time.
For the compound `CC1CCC(C(C)C)C(OC(=O)c2ccccc2N)C1` (configuration not stated), the Potency result in the assay on CP211, in the assay with CP215, in the assay with CP217, in the assay with CP238, with CP247 and with CP250 was “inactive” each time. For the same compound, the Potency result in the assay with CP252 and in the assay on CP256 was “inactive” throughout.
With `CCCCCCCCOC(=O)c1ccccc1C(=O)OCCCCCCCC`, the Potency entry with CP211, in the assay on CP215, with CP217, in the assay with CP237, with CP238 and in the assay with CP247 was “inactive” each time. The Potency result with CP250, in the assay on CP252 and in the assay on CP256 was “inactive” in each case.
Take `O=C1CN=C(c2ccccc2)c2cc(Cl)ccc2N1CC1CC1`: the Potency result in the assay with CP211, in the assay with CP215, in the assay with CP217, in the assay with CP237, in the assay on CP238 and with CP250 was “inactive” in each case. Further, the Potency result in the assay with CP252 and in the assay with CP256 was “inactive” throughout.
Regarding `CC(C)Nc1ccc(Nc2ccccc2)cc1`, the Potency in the assay on CP211 is 3.79 µM (active); in the assay on CP215 it was 4.26 µM (active); in the assay with CP217, 5.01 µM (active); in the assay on CP237, 7.94 µM (active); in the assay on CP238 it was 10 µM (active); with CP247, 4.47 µM (active). Moreover, the Potency was 5.01 µM (active) in the assay on CP250, 7.08 µM (active) with CP252 and 7.94 µM (active) with CP256.
